The text below walks through data of the antibiotic and cytotoxicity screens of Wong et al. (2023).

About 1,500 (3.8%) of roughly 39,000 compounds were called active. The full list was thinned out, with actives kept by preference.

The test system of the test is HSkMC (human skeletal muscle cells). Description: cytotoxicity call (relative viability < 0.9). The note with it: 10 µM.
With `CO[C@@H]1CN(C)C(=O)c2cc(NC(=O)Nc3ccccc3F)ccc2OC[C@@H](C)N(Cc2ccccc2C(=O)O)C[C@@H]1C`, the cytotoxicity call is “inactive”.

As for `COc1ccc(S(=O)(=O)Nc2ccc3c(c2)C(=O)N([C@@H](C)CO)C[C@H](C)[C@@H](CN(C)C(=O)c2ccccc2)OCCCC[C@H](C)O3)cc1`, the cytotoxicity call was “inactive”.

`O=C(C[C@H]1CC[C@@H](NC(=O)Cc2ccccn2)[C@H](CO)O1)NCCCN1CCOCC1`: the cytotoxicity call is “inactive”.

With `COc1ccc(-n2cc(C(=O)NO)nn2)cc1`, the cytotoxicity call is “active”.

As to `C[C@@H]1O[C@@H](O[C@@H]2CC[C@@]3(C)[C@@H](CC[C@]4(C)[C@@H]3CC=C3[C@@H]5CC(C)(C)CC[C@]5(C(=O)O[C@@H]5O[C@H](CO[C@@H]6O[C@H](CO)[C@@H](O)[C@H](O)[C@H]6O)[C@@H](O)[C@H](O)[C@H]5O)CC[C@]34C)[C@]2(C)CO)[C@H](O)[C@H](O[C@@H]2OC[C@@H](O)[C@H](O)[C@H]2O)[C@H]1O`, the cytotoxicity call is “inactive”.

Turning to `C[C@H](CO)N1C[C@H](C)[C@@H](CN(C)C(=O)Nc2ccc(C(F)(F)F)cc2)Oc2ccc(NC(=O)Cc3ccccc3)cc2CC1=O`, the cytotoxicity call was “inactive”.

As to `C[C@@H]1CN([C@H](C)CO)C(=O)c2cccc(NC(=O)Nc3cccc4ccccc34)c2O[C@H]1CN(C)C(=O)Nc1ccc(C(F)(F)F)cc1`, the cytotoxicity call is “inactive”.

Consider `C[C@@H]1CN([C@@H](C)CO)C(=O)c2cc(NS(=O)(=O)c3ccc(F)cc3)ccc2O[C@@H]1CN(C)Cc1ccc(-c2ccccc2)cc1`, for which the cytotoxicity call is “active”.

Consider `CC1(C)C(=O)NCCN1C(=O)c1ccco1`, for which the cytotoxicity call was “inactive”.

As for `C[C@@H]1CCCCO[C@H](CN(C)Cc2ccccc2)[C@@H](C)CN([C@@H](C)CO)C(=O)c2cc(NC(=O)Nc3cccc4ccccc34)ccc2O1`, the cytotoxicity call was “active”.

In the case of `O=C(C[C@@H]1CC[C@@H]2[C@H](COC[C@@H](O)CN2S(=O)(=O)c2ccccc2)O1)N[C@H]1CCN(Cc2ccccc2)C1`, the cytotoxicity call is “inactive”.

As to `CC(C)NC(=O)N(C)C[C@@H]1Oc2ccc(NC(=O)C3CCCCC3)cc2C(=O)N([C@H](C)CO)C[C@@H]1C`, the cytotoxicity call is “inactive”.

Consider `C[C@@H]1CN([C@@H](C)CO)C(=O)c2cc(NC(=O)Nc3cccc4ccccc34)ccc2O[C@@H](C)CCCCO[C@H]1CN(C)CC1CCCCC1`, for which the cytotoxicity call is “active”.

As to `COc1ccc2c3c(n(c2c1)C)[C@@H](CO)N(C[C@]13CCN(CC1)S(=O)(=O)C)C(=O)CN(C)C`, the cytotoxicity call was “inactive”.

Consider `C[C@@H]1CN([C@@H](C)CO)C(=O)c2cc(NC(=O)Nc3ccc(C(F)(F)F)cc3)ccc2O[C@@H](C)CCCCO[C@H]1CN(C)Cc1ccc(Cl)c(Cl)c1`, for which the cytotoxicity call is “inactive”.

Turning to `COc1ccc(S(=O)(=O)N(C)C[C@@H]2Oc3ccc(NS(=O)(=O)c4cccs4)cc3C(=O)N([C@@H](C)CO)C[C@@H]2C)cc1`, the cytotoxicity call was “inactive”.

With `C/C=C/c1cccc(-c2nc(C(=O)NCc3ccc(OC)cc3)cc3c2[C@@H](CCO)N([S@@](=O)C(C)(C)C)C3)c1`, the cytotoxicity call is “inactive”.

Turning to `C[C@H](CO)N1C[C@H](C)[C@H](CN(C)S(=O)(=O)c2ccccc2)OCCCC[C@H](C)Oc2ccc(NC(=O)NC3CCCCC3)cc2C1=O`, the cytotoxicity call was “inactive”.

`COc1ccc(NC(=O)N(C)C[C@H]2OCc3cnnn3CCCC(=O)N([C@H](C)CO)C[C@@H]2C)c(OC)c1`: the cytotoxicity call is “inactive”.

Consider `CC(C)(C)[S@](=O)N1Cc2cc(C(=O)NCCc3ccncc3)nc(-c3cccc(-c4ccccc4)c3)c2[C@@H]1CCO`, for which the cytotoxicity call was “inactive”.

As to `C=CCC[C@@H](Cc1ccc(F)cc1)C(=O)OC[C@@H](NC(=O)[C@H](CC=C)CC(=O)N(CCO)Cc1ccccc1)c1ccccc1`, the cytotoxicity call is “inactive”.

Take `CCOC(=O)c1c(CN2CCN(c3ccc(C)cc3)CC2)n(-c2ccccc2)c2cc(Br)c(OC)cc12`: the cytotoxicity call is “inactive”.

On to `CN1CCN(C(=O)[C@H]2[C@H](CO)[C@H]3Cn4c(ccc(C5=CCCC5)c4=O)[C@@H]2N3S(C)(=O)=O)CC1`, for which the cytotoxicity call is “inactive”.

Turning to `CC=Cc1ccc2n(c1=O)C[C@H]1[C@H](CO)[C@@H](C(=O)NCCc3cn(C)cn3)[C@@H]2N1C(=O)C1CC1`, the cytotoxicity call is “inactive”.

Take `C=CCN1C(=O)[C@@]2(O[C@@H](CCO)[C@H]([Si](C)(C)c3ccc(OC)cc3)[C@H]2C)c2cc(N3C(=O)c4cccc5cccc3c45)ccc21`: the cytotoxicity call is “active”.

For the molecule `CO[C@H]1CN(C)C(=O)c2cc(NC(=O)Nc3ccccc3F)ccc2OC[C@H](C)N(Cc2ccccc2C(=O)O)C[C@H]1C`, the cytotoxicity call is “inactive”.

`COc1ccc(S(=O)(=O)Nc2ccc3c(c2)C(=O)N([C@H](C)CO)C[C@@H](C)[C@H](CN(C)C(=O)Nc2ccc4c(c2)OCO4)OCCCC[C@@H](C)O3)cc1`: the cytotoxicity call is “inactive”.

Regarding `Cc1ccc(OCc2ccc(Cl)cc2)c(C(C)(C)C)c1`, the cytotoxicity call is “inactive”.

With `C[C@@H]1CCCCO[C@@H](CN(C)Cc2ccc(Cl)c(Cl)c2)[C@H](C)CN([C@@H](C)CO)C(=O)c2cc(NS(=O)(=O)c3ccc(Cl)cc3)ccc2O1`, the cytotoxicity call was “active”.

For the molecule `C[C@@H]1CCCCO[C@H](CN(C)C(=O)NC2CCCCC2)[C@H](C)CN([C@H](C)CO)C(=O)c2cc(NC(=O)Nc3ccc(C(F)(F)F)cc3)ccc2O1`, the cytotoxicity call is “active”.

In the case of `O=C(C[C@@H]1C[C@@H]2c3cc(NS(=O)(=O)c4ccc(F)cc4)ccc3O[C@@H]2[C@@H](CO)O1)NC1CCCC1`, the cytotoxicity call is “inactive”.

Turning to `Cc1ccc(C(=O)O)c(=O)[nH]1`, the cytotoxicity call was “inactive”.

For the molecule `COc1ccc(N(C(=O)CCl)[C@@H](C(=O)NCCc2ccccc2)c2ccc(Cl)s2)cc1Cl`, the cytotoxicity call is “active”.

Consider `C[C@@H]1CN([C@@H](C)CO)C(=O)c2cc(NS(=O)(=O)c3ccc(F)cc3)ccc2O[C@@H]1CN(C)Cc1ccc(Cl)c(Cl)c1`, for which the cytotoxicity call was “inactive”.

Regarding `COC1C=COC2(C)Oc3c(C)c(O)c4c(O)c(c(C=NN5CCN(C)CC5)c(O)c4c3C2=O)NC(=O)C(C)=CC=CC(C)C(O)C(C)C(O)C(C)C(OC(C)=O)C1C` (stereo not given), the cytotoxicity call is “inactive”.

Consider `C[C@@H]1CCCCO[C@@H](CN(C)Cc2ccc(Cl)c(Cl)c2)[C@@H](C)CN([C@@H](C)CO)C(=O)c2cc(NC(=O)Cc3ccccc3)ccc2O1`, for which the cytotoxicity call is “inactive”.

Take `COc1cccc(-c2ccc3c(c2)O[C@H](CN(C)C(=O)C2CCOCC2)[C@H](C)CN([C@H](C)CO)S3(=O)=O)c1`: the cytotoxicity call was “inactive”.

With `C[C@H](CO)N1C[C@H](C)[C@@H](CN(C)Cc2ccc(C(F)(F)F)cc2)Oc2ccc(NC(=O)Nc3ccccc3)cc2C1=O`, the cytotoxicity call is “inactive”.

In the case of `C[C@H]1CN([C@@H](C)CO)C(=O)c2cccc(NC(=O)C3CC3)c2O[C@H]1CN(C)C(=O)Nc1ccc2c(c1)OCO2`, the cytotoxicity call is “inactive”.

As for `COc1ccc(S(=O)(=O)N(C)C[C@@H]2Oc3ccc(N(C)C)cc3CC(=O)N([C@@H](C)CO)C[C@H]2C)cc1`, the cytotoxicity call is “inactive”.
